Most compounds without a hit are left out; they make up all but 9.5% or so of the library.
HPGD block = qHTS Assay for Inhibitors of HPGD (15-Hydroxyprostaglandin Dehydrogenase); 15-hydroxyprostaglandin dehydrogenase [NAD(+)] (Homo sapiens), P15428; purified HPGD, NADH fluorescence kinetic, PGE2 substrate; Potency, µM, inactives show at the highest dose activity change, negative = inhibition, actives largely listed as inhibitors; 150,000 compounds, 4.3% hits; active = well fitted inhibition curve with a large enough effect, not every such curve was filed as active; inconclusive = small, poorly fitted or top-dose-only effect, or another doubt; inactive = no such curve, though single readings can be large or run the other way
Target sequence (P15428 whole entry, looked up): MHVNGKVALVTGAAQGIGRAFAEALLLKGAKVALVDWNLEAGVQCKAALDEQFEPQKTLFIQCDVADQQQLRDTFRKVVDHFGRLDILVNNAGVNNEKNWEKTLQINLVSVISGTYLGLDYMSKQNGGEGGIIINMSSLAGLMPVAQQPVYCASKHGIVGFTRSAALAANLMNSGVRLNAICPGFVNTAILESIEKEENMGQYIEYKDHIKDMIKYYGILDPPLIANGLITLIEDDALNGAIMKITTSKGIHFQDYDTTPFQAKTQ
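NADH formation kinetics: reaction with 30 uM PGE2 and 1 mM NAD+ (final), 20 nM enzyme, Tris-HCl pH 8 with Tween 20, after 15 min compound preincubation at room temperature. Fluorescence change, last versus first of five reads.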
ALDH1A1 inh = qHTS Assay for Inhibitors of Aldehyde Dehydrogenase 1 (ALDH1A1) | Aldehyde dehydrogenase 1A1 (Homo sapiens), P00352 | Purified ALDH1A1, NADH fluorescence, propionaldehyde substrate | Potency, µM (titrated, usually from 75.3 µM), without a hit: at the top dose activity, negative = inhibition, usual class: inhibitors | 220,000 compounds, 7.3% hits; active = well fitted inhibition curve with a large enough effect, not every such curve was filed as active; inconclusive = small, poorly fitted or top-dose-only effect, or another doubt; inactive = no such curve, though single readings can be large or run the other way;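 note: plate controls were no enzyme wells and a reference inhibitor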
NPSR antagonist = qHTS Assay for Antagonists of the Neuropeptide S Receptor: cAMP Signal Transduction. 220,000 compounds, 1% hits. CHO-NPSR cells, cAMP TR-FRET, antagonist mode. Q6W5P4. Potency, µM (doses to about 38.3 µM), for inactives: top-dose activity change, negative = inhibition, most hits filed as inhibitors; note: nearly all actives have a fitted effect of over 50% in size
Tau fibril ThT = qHTS for Inhibitors of Tau Fibril Formation, Thioflavin T Binding. Microtubule-associated protein tau (Homo sapiens), P10636. 270,000 compounds, 2.1% hits. recombinant tau K18 P301L, heparin-induced fibrillization, ThT fluorescence. AID 1460, 2008. Potency, µM (highest dose often 57.4 µM), inactives show at the top dose activity, negative = inhibition, actives largely listed as inhibitors; note: nearly all actives have a fitted effect of over 55% in size
Target sequence (P10636 561-689 P618L limits assumed): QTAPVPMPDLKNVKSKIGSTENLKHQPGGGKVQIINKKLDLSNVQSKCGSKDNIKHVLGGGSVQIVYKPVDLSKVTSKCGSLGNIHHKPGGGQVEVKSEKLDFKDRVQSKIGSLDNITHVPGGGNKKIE
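Tau K18 P301L fragment (15 uM unlabeled plus 0.24 uM Alexa 594-labeled) in 100 mM sodium acetate pH 7 with compound, fibrillization induced by 20 uM heparin for 6 hr at 37 C. Thioflavin T (30 uM) added, fluorescence read after 1 hr (ex 450, em 510 nm).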
Tau fluor cs = Counterscreen qHTS for Inhibitors of Tau Fibril Formation, Fluorescence Polarization. Potency, µM (doses to about 57.7 µM), for inactives: at the top dose activity change, negative = decrease. tau K18 P301L Alexa594 fluorescence, heparin fibrillization. 280,000 compounds, 0.93% hits; note: nearly all actives have a fitted effect of over 55% in size
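Human tau K18 P301L (15 uM unlabeled, 0.24 uM Alexa 594-labeled) in 100 mM sodium acetate pH 7 with 20 uM heparin, 6 hr at 37 C. ThT 30 uM added, 1 hr ambient; Alexa 594 FP and total fluorescence read at 555/632 nm.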
Tau fibril FP = qHTS for Inhibitors of Tau Fibril Formation, Fluorescence Polarization; Microtubule-associated protein tau (Homo sapiens), P10636; K18 P301L tau heparin fibrillization, Alexa594 FP, 6 h; Potency, µM (series often up to 57.7 µM), for inactives: top-dose activity, negative = inhibition, most hits filed as inhibitors; 280,000 compounds, 0.39% hits; AID 1468, 2008; note: nearly all actives have a fitted effect of over 55% in size
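FP of Alexa 594-tau after heparin (20 uM) induction. Substrate: human K18 P301L, 15 uM unlabeled, 0.24 uM labeled. Buffer 100 mM sodium acetate pH 7. 6 hr, 37 C.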
The depositor's hits bear a star; ? = inconclusive; . = no result given; [ ] = dose if it differs, or a comment. Unless noted, calls come from the whole dose curve; as a rule, active = well fitted curve in the direction sought with a large enough effect; inconclusive = small, poorly fitted or top-dose-only effect, or another doubt; inactive = no such curve, though single readings can be large; an effect the other way counts as inactive or inconclusive. Unless noted, % is set by controls: 0 for no effect and ±100 for the full control effect; potency is the fitted concentration of half-maximal effect.

SMILES	HPGD block	ALDH1A1 inh	NPSR antagonist	Tau fibril ThT	Tau fluor cs	Tau fibril FP
O=C1C2=CC[C@H]3C(=O)N(C[C@@H]4CCCO4)C(=O)[C@@H]3[C@@H]2[C@H](O)[C@@H]2O[C@H]12	.	?	.	3.2µM*	-30%[11.6 µM]	?
O=C1c2cccc3cccc(c23)C(=O)N1OS(=O)(=O)c1ccc(Cl)cc1	?	?	-19%	-7%	-9%	-12%
COC(=O)c1sc(NC(=O)CC(C)C)c(C(=O)OC)c1C	-22%	?	-13%[46.1 µM]	-15%	-22%	0%
CC1CN(Cc2csc(-c3ccc(Cl)cc3)n2)CC(C)O1 (centres undefined)	.	16µM*	-26%	-17%	-8%	4%
C=CCN1c2ccccc2[C@]23C[C@@H](C(=O)OC)N(S(=O)(=O)c4ccc(C)cc4)C2=NC(C(=O)OC)=C(C(=O)OC)[C@H]13	-3%	-8%[13.5 µM]	.	5%[11.5 µM]	6%[11.6 µM]	12%[11.6 µM]
COc1ccc(/C=N/Nc2nc3ccccc3[nH]2)cc1OC	-18%	4%	-13%	13µM*	?	?
c1ccc(-n2nnnc2SCc2cccc(CSc3nnnn3-c3ccccc3)n2)cc1	-7%	1.6µM*	-15%[46.1 µM]	1%	-23%	?
CCC(C)NC(=O)/C(=C/c1ccco1)c1ccccc1 (centres undefined)	25µM*	?	-15%[46.1 µM]	-10%	-11%	2%
C=C(C)CSC1=C(C#N)C(c2ccccc2)CC(=O)N1 (centres undefined)	25µM*	6.3µM*	.	.	.	.
O=C(COc1ccccc1Cl)N1CCN(c2ccc([N+](=O)[O-])c(N3CCCCC3)c2)CC1	-23%	1.6µM*	-18%[46.1 µM]	?	-18%	2%
C=C(C)C(=O)/C=C/C=C/c1ccccc1	-4%	-1%	.	-4%	0%	-1%
COC(=O)c1ccc(OC(=O)CS(=O)c2ccccc2[N+](=O)[O-])cc1 (centres undefined)	.	-1%	-10%	?	?	-17%
Cc1cc(C(=O)COC(=O)c2ccco2)c(C)n1Cc1ccco1	.	?	-1%	-4%	-13%	-8%
N#Cc1ccc(NC(=O)CNc2cc(S(=O)(=O)N3CCOCC3)ccc2NCC2CCCO2)cc1 (centres undefined)	.	18µM*	-25%	-8%	-20%	4%
O=C(/C=C/c1ccccc1)/C=C/c1ccccc1	-22%	32µM*	-48%	7.9µM*	-20%	?
CCOc1cc(/C=C2\CCCC(C(=O)C(F)(F)F)=C2O)ccc1O	-13%	0.16µM*	-11%	?	-27%	-5%
O=C(NC(=S)Nc1ccc(N2CCOCC2)c(Cl)c1)c1sc2ccccc2c1Cl	-22%	3.5µM*	-8%	?	-19%	-2%
C=CCn1c(SCC(=O)N2CCOCC2)nc(O)cc1=O	-23%	2%	-1%[46.1 µM]	-11%	-4%	0%
COc1ccc(-c2nnc3ccc(SCC(=O)NCc4ccco4)nn23)cc1OC	14µM*	-50%	?	-13%	-13%	-5%
Cc1c2ccccc2nc2c(F)c(NCCO)c(F)c(F)c12	-24%	?	0%	13µM*	?	?
CCOc1cccc(C(=O)NC(=S)Nc2cccc(NC(=O)c3ccccc3Cl)c2)c1	-27%	1.4µM*	-12%	5%	1%	15%
O=C(N/C(=C\c1ccc([N+](=O)[O-])cc1)C(=O)N1CCCCC1)c1ccccc1	.	2%	8%	-14%	-19%	-2%

High-throughput results as filed in PubChem BioAssay.
